Assay results as given in PubChem BioAssay (Tox21).
Inconclusive results are not listed. Activity calls are given as the source filed them. Unless noted, calls come from the whole dose curve; as a rule, active = well fitted curve in the direction sought with a large enough effect in the repeat runs; inconclusive = weak or mixed curves; inactive = no such curve, though single readings can be large; an effect the other way counts as inactive or inconclusive.

Columns and labels:
[1] = qHTS assay to identify small molecule agonists of the AP-1 signaling pathway - cell viability counter screen (AID 1159525; calls by dose curve; note: nearly all actives have a fitted effect of over 55% in size; note: potency is the fitted concentration of half-maximal effect)
Procedure, shortened: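 Each titration point was normalised to DMSO and tetra n-octyl ammonium bromide controls. The read was Cell Titer Glo luminescence after 30 min at RT, following 5 h compound exposure of ME-180 AP-1-bla cells at 37 °C.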

[2] = qHTS assay to identify small molecule agonists of the estrogen related receptor signaling pathway with the pleiotropic PPARgamma coactivator (PGC) from Tox21 10K library (AID 1224842); note: % is set by controls: 0 for no effect and ±100 for the full control effect; nearly all actives have a fitted effect of over 15% in size
Procedure, shortened: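 PGC/ERR reporter cells (NTP line) were seeded 2,000 per well, rested 6 h at 37 C/5% CO2, then pin-dosed with compounds in DMSO for 18 h at 37 C; luciferase read by One-Glo luminescence after 30 min at room temperature.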

[3] = qHTS RealTime-Glo MT Cell Viability Assay in HepG2 cells - 40 hour (AID 1224870); note: % is set by controls: 0 for no effect and ±100 for the full control effect; nearly all actives have a fitted effect of over 50% in size
Procedure, shortened: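 HepG2 cells mixed with RealTime-Glo MT reagents (NanoLuc plus cell-permeant prosubstrate) were seeded at 600 cells/well, incubated 5 h at 37 C/5% CO2, then pinned with compounds in DMSO; nonlytic luminescence tracked viability during 40 h treatment.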

[4] = A CellTox Green Cytotoxicity Assay to monitor cytotoxicity in HEK293 cells - 40 hour (AID 1224871); note: nearly all actives have a fitted effect of over 45% in size; note: potency is the fitted concentration of half-maximal effect
Procedure, shortened: (§1)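 Cells (HEK293, 600/well) and dye reagent are dispensed together. After 5 h at 37 C, 23 nL compound is pinned in. Plates stay at 37 C for 40 h with fluorescence read at 0h, 8h, 16h, 24h, 32h and 40h.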

[5] = qHTS RealTime-Glo MT Cell Viability Assay in HEK293 cells - 40 hour (AID 1224874); settings: RealTime-Glo luminescence; max response: stronger effect = lower value; note: nearly all actives have a fitted effect of over 50% in size; note: potency is the fitted concentration of half-maximal effect; for max response: % is set by controls: 0 for no effect and ±100 for the full control effect
Procedure, shortened: (§2)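 Real-time viability in HEK293: signal arises when living cells convert a prosubstrate for NanoLuc in the medium, so luminescence tracks viable cell number. Compound (23 nL, DMSO) added 5 h post-seeding; kinetic reads at 0–40 h, 37 C.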

[6] = qHTS RealTime-Glo MT Cell Viability Assay in HepG2 cells - 32 hour (AID 1224877); note: % is set by controls: 0 for no effect and ±100 for the full control effect; nearly all actives have a fitted effect of over 55% in size
Procedure, shortened: (§3)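 Luminescence read-out: viable HepG2 cells reduce a prosubstrate to a NanoLuc substrate, giving a signal proportional to live cell number. Reads taken at 0, 8, 16, 24, 32 and 40 h of compound exposure at 37 C.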

[7] = qHTS RealTime-Glo MT Cell Viability Assay in HEK293 cells - 0 hour (AID 1224880); note: top concentration of the series differs between compounds; % is set by controls: 0 for no effect and ±100 for the full control effect; nearly all actives have a fitted effect of over 45% in size
Procedure, shortened: as §2

[8] = A CellTox Green Cytotoxicity Assay to monitor cytotoxicity in HEK293 cells - 16 hour (AID 1224888); note: nearly all actives have a fitted effect of over 35% in size; note: potency is the fitted concentration of half-maximal effect
Procedure, shortened: as §1

[9] = qHTS RealTime-Glo MT Cell Viability Assay in HepG2 cells - 0 hour (AID 1224889); note: % is set by controls: 0 for no effect and ±100 for the full control effect; nearly all actives have a fitted effect of over 50% in size
Procedure, shortened: as §3

[10] = A CellTox Green Cytotoxicity Assay to monitor cytotoxicity in HepG2 cells - 8 hour (AID 1224890); note: % is set by controls: 0 for no effect and ±100 for the full control effect; nearly all actives have a fitted effect of over 45% in size
Procedure, shortened: (§4)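 Cells and non-lytic dye reagent are dispensed together (600 HepG2 cells/well) and incubated 5 h before DMSO compound transfer. Kinetic fluorescence is then recorded in the same wells during 40 h at 37 C.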

[11] = qHTS assay to identify small molecule antagonists of the estrogen receptor alpha (ER-alpha) signaling pathway using the BG1 cell line in the presence of 0.1 nM 17-beta-estradiol - cell viability counter screen (AID 1259241); note: % is set by controls: 0 for no effect and ±100 for the full control effect; nearly all actives have a fitted effect of over 40% in size
Procedure, shortened: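 Cytotoxicity counter-screen: live-cell protease activity measured by fluorescence (30 min reagent step) in the same wells. Cells were VM7Luc4E2 with endogenous ER-alpha and ERE-driven luciferase, treated 22 hr at 37C alongside 0.1 nM 17beta-estradiol final.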

[12] = qHTS assay to identify small molecule HDAC inhibitors - cell viability counter screen (AID 1259365); note: series mostly up to about 92 µM; % is set by controls: 0 for no effect and ±100 for the full control effect; nearly all actives have a fitted effect of over 50% in size
Procedure, shortened: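 CellTiter-Glo luminescence (30 min, room temperature) reported viability after a 2 h compound exposure at 37 C. Cells: wild-type HCT-116, 1,500 per well, seeded the night before.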

[13] = qHTS assay to identify small molecule antagonists of the sonic hedgehog signaling (Shh) pathway (AID 1259369; calls by dose curve; note: nearly all actives have a fitted effect of over 45% in size; note: potency is the fitted concentration of half-maximal effect; for activity change, negative = inhibition: % is set by controls: 0 for no effect and ±100 for the full control effect)
Procedure, shortened: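 Cells are plated and held 4hr at 37 C, compounds (DMSO) are pinned in, conditioned medium is added to stimulate the pathway, and after 24hr luciferase reagent is added for 30min before luminescence is read.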

[14] = qHTS assay to identify small molecule agonists or antagonists of the thyroid stimulating hormone receptor (TSHR) signaling pathway - wild type cell line counter screen (AID 1259384; calls by dose curve; note: % is set by controls: 0 for no effect and ±100 for the full control effect)
Procedure, shortened: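 Wild-type HEK293 cells were plated 18 h at 37 C/5% CO2, pin-dosed with compound plus Ro20-1724 medium, held 30 min at room temperature, then given cAMP-d2 and anti-cAMP-cryptate; fluorescence was read after 1 h. Fifteen concentrations, triplicate.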

[15] = target: Cytochrome P450 1A2 (Homo sapiens) (UniProt P05177); test: Cytochrome P450 Family 1 Subfamily A Member 2 (CYP1A2) small molecule antagonists: luciferase reporter qHTS assay (AID 1671199); note: nearly all actives have a fitted effect of over 50% in size; note: potency is the fitted concentration of half-maximal effect
Procedure, shortened: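 Compounds were incubated with CYP1A2 and a luminogenic proluciferin substrate for 10 min at room temperature before the reaction was started with NADPH regeneration solution. After 1 h, detection reagent was added and light output, proportional to CYP activity, was recorded.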

[16] = target: Voltage-gated inwardly rectifying potassium channel KCNH2 (Homo sapiens) (UniProt Q12809); test: Human Ether-a-go-go-Related Gene (hERG) channel small molecule antagonists: fluorescence cell-based qHTS assay (AID 1671200); note: nearly all actives have a fitted effect of over 50% in size; note: potency is the fitted concentration of half-maximal effect
Procedure, shortened: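 Thallium flux as potassium surrogate: FluxOR II dye loaded 1 h at room temperature into hERG-expressing U2OS cells, then stimulus buffer added after 10 min. Kinetic 480 nm excitation/540 nm emission read, 2 min.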

[17] = target: Nuclear receptor subfamily 1 group I member 3 (Homo sapiens) (UniProt Q14994); test: qHTS assay to identify small molecule antagonists of the constitutive androstane receptor (CAR) signaling pathway (AID 1224838);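 note: HepG2 cells stably expressing hCAR with CYP2B6 luciferase reporter stimulated by CITCO; % is set by controls: 0 for no effect and ±100 for the full control effect; nearly all actives have a fitted effect of over 40% in size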
Procedure, shortened: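 Antagonist mode used CITCO at a final 50 nM to activate CAR in human hepatoma HepG2 cells carrying stable hCAR and a 2.2 kb CYP2B6 promoter-luciferase construct. Compounds were tested at 15 concentrations over 24 h, with luminescence as the end point.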

[18] = A CellTox Green Cytotoxicity Assay to monitor cytotoxicity in HEK293 cells - 0 hour (AID 1224869)
Procedure, shortened: as §1

[19] = A CellTox Green Cytotoxicity Assay to monitor cytotoxicity in HepG2 cells - 16 hour (AID 1224876)
Procedure, shortened: as §4

[20] = qHTS assay to identify small molecule agonists of the TGF-beta/Smad signaling pathway (AID 1346859; active = well fitted activation curve with a large enough effect in the signal ratio in the repeat runs, not every such curve was filed as active; the % refers to the signal ratio; note: series mostly up to about 77 µM; % is set by controls: 0 for no effect and ±100 for the full control effect)
Procedure, shortened: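 Fluorescence (ex 405 nm; em 460 and 530 nm) was read 2 h after LiveBLAzer FRET substrate at RT. The preceding compound treatment of overnight-plated SBE-bla HEK293T cells lasted 5 h at 37 C.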

Nuclear receptor subfamily 1 group I member 3 (Homo sapiens), sequence (Q14994 whole entry, looked up): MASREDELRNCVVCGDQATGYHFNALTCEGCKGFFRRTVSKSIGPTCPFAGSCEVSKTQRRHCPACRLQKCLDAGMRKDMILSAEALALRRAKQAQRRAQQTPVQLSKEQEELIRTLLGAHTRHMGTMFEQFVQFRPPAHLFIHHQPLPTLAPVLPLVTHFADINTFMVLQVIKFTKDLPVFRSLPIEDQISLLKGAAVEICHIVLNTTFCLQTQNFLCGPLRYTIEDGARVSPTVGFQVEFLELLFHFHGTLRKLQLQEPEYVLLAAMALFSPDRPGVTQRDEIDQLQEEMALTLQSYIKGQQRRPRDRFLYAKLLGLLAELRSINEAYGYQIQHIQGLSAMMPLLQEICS
Voltage-gated inwardly rectifying potassium channel KCNH2 (Homo sapiens), sequence (Q12809 whole entry, looked up): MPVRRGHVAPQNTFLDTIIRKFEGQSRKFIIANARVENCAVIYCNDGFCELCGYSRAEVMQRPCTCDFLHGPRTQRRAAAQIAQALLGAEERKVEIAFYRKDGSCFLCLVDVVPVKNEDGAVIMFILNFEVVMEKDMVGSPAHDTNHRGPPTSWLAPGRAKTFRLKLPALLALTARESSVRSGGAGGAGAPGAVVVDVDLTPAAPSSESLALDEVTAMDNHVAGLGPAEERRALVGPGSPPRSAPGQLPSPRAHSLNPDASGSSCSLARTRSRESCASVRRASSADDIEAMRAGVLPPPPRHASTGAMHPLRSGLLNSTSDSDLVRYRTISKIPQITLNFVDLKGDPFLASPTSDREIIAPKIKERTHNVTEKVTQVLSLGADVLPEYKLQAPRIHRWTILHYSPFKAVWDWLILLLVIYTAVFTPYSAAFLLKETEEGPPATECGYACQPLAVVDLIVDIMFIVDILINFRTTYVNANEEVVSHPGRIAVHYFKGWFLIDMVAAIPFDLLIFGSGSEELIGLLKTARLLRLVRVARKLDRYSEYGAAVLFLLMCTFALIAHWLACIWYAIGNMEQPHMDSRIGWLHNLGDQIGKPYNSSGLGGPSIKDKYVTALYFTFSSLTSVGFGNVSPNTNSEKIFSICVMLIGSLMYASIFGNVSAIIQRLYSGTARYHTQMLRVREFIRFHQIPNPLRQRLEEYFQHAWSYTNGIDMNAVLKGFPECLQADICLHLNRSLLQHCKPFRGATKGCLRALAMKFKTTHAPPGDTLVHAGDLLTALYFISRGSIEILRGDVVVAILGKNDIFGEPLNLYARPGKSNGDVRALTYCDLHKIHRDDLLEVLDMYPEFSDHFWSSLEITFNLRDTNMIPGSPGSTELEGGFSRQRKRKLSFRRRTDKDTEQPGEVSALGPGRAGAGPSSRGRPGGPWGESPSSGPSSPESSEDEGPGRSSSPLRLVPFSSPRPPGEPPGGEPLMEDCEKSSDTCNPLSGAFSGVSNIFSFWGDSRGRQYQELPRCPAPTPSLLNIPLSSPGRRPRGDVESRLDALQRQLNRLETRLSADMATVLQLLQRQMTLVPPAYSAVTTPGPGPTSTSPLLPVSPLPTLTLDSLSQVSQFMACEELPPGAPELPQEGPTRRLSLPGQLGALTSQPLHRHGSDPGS
Cytochrome P450 1A2 (Homo sapiens), sequence (P05177 whole entry, looked up): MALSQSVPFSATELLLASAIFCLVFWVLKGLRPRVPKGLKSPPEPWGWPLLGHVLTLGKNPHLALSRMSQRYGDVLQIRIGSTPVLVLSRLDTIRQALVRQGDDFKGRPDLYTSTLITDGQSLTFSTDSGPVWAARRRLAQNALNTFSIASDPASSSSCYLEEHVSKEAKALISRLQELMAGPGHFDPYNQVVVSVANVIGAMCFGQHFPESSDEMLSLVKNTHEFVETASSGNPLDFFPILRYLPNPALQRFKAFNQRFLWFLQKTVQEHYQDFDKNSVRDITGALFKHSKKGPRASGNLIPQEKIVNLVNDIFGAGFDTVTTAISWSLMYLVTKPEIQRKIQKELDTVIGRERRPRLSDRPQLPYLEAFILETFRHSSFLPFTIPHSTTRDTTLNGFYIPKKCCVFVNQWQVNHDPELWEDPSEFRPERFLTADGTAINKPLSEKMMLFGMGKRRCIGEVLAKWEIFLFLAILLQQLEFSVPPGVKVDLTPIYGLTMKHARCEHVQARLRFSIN

O=[N+]([O-])c1c(Cl)c(Cl)cc(Cl)c1Cl
active: Potency [4] 49 µM | Potency [8] 49 µM | Potency [15] 4.8 µM
inactive: Potency [1] | Potency [2] | Potency [3] | max response [5] 0.554% | Potency [6] | outcome [7] | Potency [9] | Potency [10] | Potency [11] | outcome [12] | Potency [13] | outcome [14] | Potency [16]

ClC(Cl)=C(c1ccc(Cl)cc1)c1ccccc1Cl
inactive: Potency [1] | Potency [17] | Potency [18] | Potency [3] | Potency [19] | Potency [6] | outcome [7] | Potency [8] | Potency [9] | Potency [10] | Potency [11] | outcome [12] | Potency [13] | outcome [14] | Potency [15]
active: Potency [16] 21.9 µM

Cc1cc(C)c(C(=O)P(=O)(c2ccccc2)c2ccccc2)c(C)c1
active: Potency [1] 38.9 µM | Potency [5] 38.9 µM | Potency [13] 4.33 µM | Potency [16] 19.5 µM
inactive: Potency [17] | Potency [2] | Potency [18] | Potency [3] | Potency [6] | Potency [8] | Potency [10] | Potency [11] | outcome [12] | outcome [14] | outcome [20] | Potency [15]

CC1COC(Cn2cncn2)(c2ccc(Oc3ccc(Cl)cc3)cc2Cl)O1 (stereo not drawn)
inactive: Potency [1] | Potency [2] | Potency [18] | Potency [19] | outcome [7] | Potency [8] | Potency [10] | Potency [11] | outcome [12] | outcome [14] | outcome [20]
active: Potency [4] 49 µM | Potency [5] 17.4 µM | Potency [13] 3.44 µM | Potency [15] 25.2 µM | Potency [16] 21.9 µM

CCCCC(CC)COC(=O)c1ccc(C(=O)OCC(CC)CCCC)cc1 (stereo not drawn)
inactive: Potency [2]

CC(c1ccccc1)(c1ccc(O)cc1)c1ccc(O)cc1
inactive: Potency [2] | Potency [18] | Potency [3] | Potency [6] | Potency [9] | Potency [11] | outcome [12] | outcome [14] | outcome [20] | Potency [15] | Potency [16]
active: Potency [1] 49 µM | Potency [5] 43.6 µM | Potency [13] 21.7 µM

Cc1ccc2nc3sc(=O)sc3nc2c1
active: Potency [15] 13.5 µM
inactive: activity, negative = inhibition [17] 67.8% [at 19 µM] | cytotoxicity [18] -0.433% [at 15.8 µM] | activity change, negative = cytotoxic [3] -11.2% [at 15.8 µM] | cytotoxicity increase [4] -10.2% [at 15.8 µM] | max response [5] 3.19% | cytotoxicity increase [19] -9.02% [at 15.8 µM] | activity change, negative = cytotoxic [6] -8.61% [at 15.8 µM] | activity change, negative = cytotoxicity [7] -3.58% [at 15.8 µM] | activity change [8] -2.03% [at 15.8 µM, stronger effect = higher value] | activity change, negative = cytotoxicity [9] 15.7% [at 15.8 µM] | cytotoxicity increase [10] -5.93% [at 15.8 µM] | activity change, negative = cytotoxicity [11] 1.06% [at 19 µM] | activity change, negative = cytotoxicity [12] 4.09% [at 19 µM] | activity change, negative = inhibition [13] -28.1% [at 19 µM] | cAMP activity change [14] 3.67% [at 18.9 µM] | activation [20] -3.69% [at 15.8 µM] | activity change, negative = inhibition [16] 2.68% [at 15.8 µM]

Cc1cc(C(C)(C)c2ccc(O)c(C)c2)ccc1O
active: Potency [5] 20.8 µM | Potency [13] 16.4 µM | Potency [15] 33.9 µM
inactive: Potency [1] | Potency [17] | Potency [2] | Potency [18] | Potency [3] | Potency [19] | Potency [6] | outcome [7] | Potency [9] | Potency [10] | Potency [11] | outcome [12] | outcome [14] | outcome [20]

N#Cc1cc([N+](=O)[O-])ccc1N
active: Potency [15] 35.6 µM
inactive: Potency [1] | Potency [17] | Potency [2] | Potency [18] | Potency [3] | Potency [4] | max response [5] -6.49% | Potency [19] | Potency [6] | outcome [7] | Potency [8] | Potency [9] | Potency [10] | Potency [11] | outcome [12] | outcome [14] | outcome [20] | Potency [16]
